Screening data from PubChem.
Many of the other results were omitted from the sample, so hits are more common in it than they were.
12-LOX inh: blocks human arachidonate 12S-lipoxygenase | P18054 | purified 12hLO, xylenol orange hydroperoxide absorbance | Potency, µM (highest dose often 108 µM), without a hit: at the highest dose activity change, negative = inhibition, actives largely listed as inhibitors | actives 1.1% (n = 580,000); further: potency means the concentration at half of the fitted maximal effect
Target sequence (P18054 whole entry, looked up): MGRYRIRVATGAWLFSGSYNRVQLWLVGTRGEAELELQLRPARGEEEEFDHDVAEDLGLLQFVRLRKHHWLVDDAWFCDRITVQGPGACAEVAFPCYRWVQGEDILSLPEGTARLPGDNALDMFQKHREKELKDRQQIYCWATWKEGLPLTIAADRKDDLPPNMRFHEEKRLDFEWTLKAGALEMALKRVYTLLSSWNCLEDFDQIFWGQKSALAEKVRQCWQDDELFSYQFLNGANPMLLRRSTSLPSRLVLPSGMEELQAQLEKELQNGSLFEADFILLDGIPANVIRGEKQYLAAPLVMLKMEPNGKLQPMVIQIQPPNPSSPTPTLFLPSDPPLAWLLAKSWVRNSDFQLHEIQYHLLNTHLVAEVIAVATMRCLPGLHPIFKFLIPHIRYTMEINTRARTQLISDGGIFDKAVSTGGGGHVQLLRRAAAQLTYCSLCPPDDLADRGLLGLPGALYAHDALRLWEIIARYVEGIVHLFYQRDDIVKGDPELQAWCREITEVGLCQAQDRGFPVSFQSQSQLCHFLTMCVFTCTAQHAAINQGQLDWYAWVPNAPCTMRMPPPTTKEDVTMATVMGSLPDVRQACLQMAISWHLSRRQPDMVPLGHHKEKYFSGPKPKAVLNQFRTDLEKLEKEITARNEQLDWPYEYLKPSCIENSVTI
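Hydroperoxide product was detected by ferrous iron/xylenol orange as the 573 to 405 nm absorbance ratio. Arachidonic acid at 40 uM (final) was turned over for 30 min at room temperature by 150 nM human 12hLO, pH 7.0 Hepes buffer, after 15 min compound preincubation.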
TDP1 cell CPT: growth inhibition of DT40 Tdp1-/-;hTDP1 cells with camptothecin (screen for TDP1 inhibitors). chicken DT40 Tdp1-/-;hTDP1 cells + 20 nM CPT, ATP luminescence, 48 h. Potency, µM (titrated, usually from 46.2 µM), for the others: top-dose activity change, negative = growth inhibition, actives largely listed as inhibitors. actives 12% (n = 420,000). AID 686979; further: potency means the concentration at half of the fitted maximal effect; nearly all actives have a fitted effect of over 55% in size
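Chicken DT40 Tdp1-/- cells complemented with human TDP1, 400 cells/well, exposed to compounds plus 20 nM camptothecin for at least 48 h at 37 C; viability read as ATP content by CellTiter-Glo luminescence.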
IL1B secr inh: inflammasome signaling inhibition, IL-1 beta readout; THP-1 LPS/ATP IL-1B secretion, AlphaLISA, 16 h; active compounds read low; activity change, % at 57.5 µM; actives 4.7% (n = 360,000); in the data active means activity change below about -50%; inconclusive means mostly about -30% to -49%
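Secreted IL-1B measured by AlphaLISA bead assay after 16 h compound exposure of THP-1 cells; compounds (final up to 57.5 uM) added 1 h before LPS (250 ng/mL) and ATP (1.25 mM) stimulation; lower signal means less secretion.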
DT40 TDP1 no CPT: qHTS for Inhibitors of human tyrosyl-DNA phosphodiesterase 1 (TDP1): qHTS in cells in absence of CPT; DT40 Tdp1-/- hTDP1 cells, no CPT, ATP luminescence, 48 h; Potency, µM (doses to about 46.2 µM), for inactives: at the top dose activity change, negative = growth inhibition, actives largely listed as inhibitors; actives 15% (n = 420,000); further: potency means the concentration at half of the fitted maximal effect; nearly all actives have a fitted effect of over 55% in size
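Compound effects on proliferation are scored in DT40 Tdp1-/-;hTDP1 cells in the absence of CPT. ATP levels (CellTiter-Glo luminescence) are recorded after a ≥48 hr, 37 °C incubation.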
HT1080 IDH1KD tx: HT-1080 IDH1 knockdown cell toxicity (counter line); HT-1080 IDH1 knockdown viability, ATP luminescence, 48 h; Potency, µM (doses to about 46.1 µM), for the others: top-dose activity, negative = toxicity, actives largely listed as cytotoxic; actives 2% (n = 360,000); AID 686971;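 further: potency means the concentration at half of the fitted maximal effect; 0% = DMSO wells and -100% = cell-free medium wells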
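Cytotoxicity counter-line: IDH1KD HT-1080, 48 h, CellTiter-Glo. Curves classed by r2, magnitude and activity.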
HT1080NT lethal: kills 2HG-producing HT-1080-NT fibrosarcoma cells; HT-1080-NT fibrosarcoma viability, CellTiter-Glo ATP luminescence, 48 h; Potency, µM (top dose mostly 46.1 µM), for inactives: at the top dose activity, negative = less viability, hits mostly cytotoxic; actives 1.6% (n = 360,000); AID 686970;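 further: NT is the 2HG producing partner of a matched IDH1 knockdown line; potency means the concentration at half of the fitted maximal effect; 0% = DMSO-treated cells and -100% = media-only wells without cells; nearly all actives have a fitted effect of over 55% in size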
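Viability by CellTiter-Glo luminescence after 48 h compound exposure at 37C of HT-1080-NT cells (750/well, RPMI, 5% FBS). % activity scaled between DMSO wells and medium-only wells, then curve-fitted and categorized by curve class.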
* hit, by the source's call; i = inactive; ? = inconclusive; nt = not tested or not shown; [ ] = dose if it differs, or a comment. Unless noted, the call rests on the fitted dose curve; in most records, active means well fitted curve in the direction sought with a large enough effect; inconclusive means small, poorly fitted or top-dose-only effect, or another doubt; inactive means no such curve, though single readings can be large; an effect the other way counts as inactive or inconclusive. Unless noted, on the % scale 0 is the no-effect control and ±100 the full control effect.

SMILES	12-LOX inh	TDP1 cell CPT	IL1B secr inh	DT40 TDP1 no CPT	HT1080 IDH1KD tx	HT1080NT lethal
Cc1c(S(=O)(=O)c2ccccc2)c(NC(=O)C(C)C)n(C(C)C)c1C	-4.7%	nt	nt	nt	nt	nt
CCOc1cc(C(=O)NC(=S)Nc2cccnc2)cc(OCC)c1OCC	-17.9%	?	-7.6	23.1µM*	8.1%	-5.5%
COc1cccc(-c2nc3nc(C)cc(C)n3c2Nc2ccc3c(c2)OCCO3)c1	?	?	6.5	25.9µM*	-12.2%	7.4%
CCSc1nc2ccccc2n1C(=O)/C=C/c1ccc(OC)c(OC)c1	0.2%	4.11µM*	-102.5*	3.26µM*	5.8µM*	8.2µM*
COc1ccc(NC(=O)CSc2nc3ccccc3nc2Cc2ccc(C)cc2)cc1Cl	-19.7%	13µM*	nt	?	nt	nt
COc1ccc(C(CNC(=O)c2cccc(S(=O)(=O)N3CCCC3)c2)N2CCCC2)cc1 (stereo not drawn)	-7.5%	-21.1%	-8.4	-26.6%	0.4%	-6.9%
Cc1ccc(C(=O)NCCSc2c(C)[nH]c3ccccc23)cc1	-5.1%	nt	nt	nt	nt	nt
CC(=O)Nc1cccc(-c2ccnc3c2CC(C)(C(=O)Nc2ccc(C(C)C)cc2)O3)c1 (stereo not drawn)	-21.9%	?	-60.3*	?	?	?
Cc1ccc(Cl)cc1N1CCN(C(=O)C2CCN(S(=O)(=O)c3cn(C)cn3)CC2)CC1	-24.7%	?	nt	?	nt	nt
CN=c1sc2c(n1C)C(=O)c1ccccc1C2=O	-0.5%	4.11µM*	?	5.8µM*	?	18.4µM*
CC(=O)Nc1cccc(-c2ccnc3c2CC(C)(C(=O)NCCN(C)C)O3)c1 (stereo not drawn)	-6.0%	0.7%	30.4	-3.1%	4.7%	27.0%
COc1ccc(Cn2c(SCc3ccc(C(=O)NCc4ccccc4F)cc3)nc3cccnc32)cc1	-2.5%	?	nt	?	nt	nt
c1ccc(-c2ccnc3nc(N4CCN(c5ccccc5)CC4)nn23)cc1	-22.6%	18.4µM*	-8.7	20.6µM*	0.8%	-5.8%
O=C1C(=O)c2c(ccc3ccccc23)-c2ccccc21	-9.5%	0.581µM*	-86.6*	0.517µM*	1.84µM*	4.61µM*
CCn1c2ccccc2c2cc(CNCCCN3CCOCC3)ccc21	0.0%	20.6µM*	-14.5	16.4µM*	20.6µM*	?
c1ccc(CNc2nc(Oc3ccncc3)c3sccc3n2)cc1	?	-23.1%	17.2	-13.9%	0.2%	19.2%
CCOc1cc(C(=O)Nc2ccccc2F)cc(Br)c1OCC	-10.5%	20.6µM*	0.0	?	4.1%	7.0%
Cc1nn(-c2ccc3nncn3n2)c2c1C(c1ccc(OC(C)C)cc1)CC(=O)N2 (stereo not drawn)	3.6%	nt	nt	nt	nt	nt
CC(C)NC(=O)Cn1nnc(-c2ccccc2)c1COc1ccc2ccccc2c1	6.8%	14.6µM*	-17.6	?	-12.0%	-27.4%
O=C(C[C@H]1C/C=C\C[C@@H](Cc2ccc(F)cc2)C(=O)O[C@H](c2ccccc2)CNC1=O)NCCO	-10.4%	?	-1.5	?	1.8%	-1.7%
CC(=O)Nc1ccc(Oc2ccc(-c3noc(C)n3)cc2)cc1	291.3%	-0.3%	-16.4	-25.8%	4.0%	3.7%
Cc1noc(C)c1CSc1nc2ccccc2c(=O)n1-c1ccc(Cl)cc1	12.4%	18.4µM*	-8.4	14.6µM*	7.08µM*	10µM*
CCn1nc(-c2ccc(C)c(S(=O)(=O)NCc3ccccc3C)c2)c2c(c1=O)CCCC2	3.8%	nt	nt	nt	nt	nt
CCOC(=O)c1c(N/N=C/c2cccnc2)n[nH]c1C	0.0%	13µM*	-16.5	13µM*	?	?
CCOc1ccc(N(C)S(=O)(=O)c2cc(-c3cc(C)no3)ccc2C)cc1	-9.4%	?	-19.0	?	?	-14.9%
SMILES	12-LOX inh	TDP1 cell CPT	IL1B secr inh	DT40 TDP1 no CPT	HT1080 IDH1KD tx	HT1080NT lethal
CC(=O)Nc1ccc(/C=C2\CCc3ccccc3C2=O)cc1	?	15.4%	-96.1*	-24.7%	?	23.1µM*
CCN1CCCc2cc(CN(CCN3CCOCC3)C(=S)Nc3cccc(C)c3)ccc21	-0.7%	16.4µM*	?	?	-11.5%	-19.4%
C=CCOc1ccc(/C=N/NC(=O)c2c(C)nc3ccc(Cl)cn23)cc1	0.8%	24.0%	33.7	?	3.0%	11.5%
O=C(Oc1c(Cl)cc(Cl)c2cccnc12)c1cccc([N+](=O)[O-])c1	nt	2.91µM*	45.8	3.26µM*	?	?
CCCN(CCC)S(=O)(=O)c1cccc(-c2csc(C)n2)c1	1.3%	?	-54.9*	18.4µM*	0.6%	-1.4%
O=C(Nc1ccc2c(c1)N(Cc1ccccc1)C(=O)c1ccccc1S2)NC1CC1	0.0%	-2.5%	-8.4	-12.4%	-4.6%	-15.5%
CCCCCCN1C[C@@H](O)[C@H](n2cc(C3CC3)nn2)C[C@@H]1c1ccccc1	?	18.4µM*	-11.8	16.4µM*	-3.3%	-10.0%
COc1ccc(-c2cn3c(n2)sc2cc(C(=O)NCCCc4ccccc4)ccc23)cc1	?	-23.4%	nt	-10.3%	nt	nt
CN(C)S(=O)(=O)c1cccc(NC(=S)Nc2ccc(Cl)cc2Cl)c1	0.0%	?	-4.9	16.4µM*	-0.6%	13.2%
Cc1ccc(S(=O)(=O)Nc2ccc(Br)cc2/C=N/n2cnnc2)cc1	44.7µM*	?	10.8	29.1µM*	?	12.6µM*
Cc1ccc(C(=O)Nc2cccc(NC(=O)c3ccc(C)c([N+](=O)[O-])c3)n2)cc1[N+](=O)[O-]	i	?	18.0	16.4µM*	1.9%	9.3%
CN(C)CCCNc1nc2cc(-c3cccc(Cl)c3)sc2c(=O)n1C	-16.9%	?	-24.8	?	16.4µM*	?
Cc1ccccc1CN1CCC(CN(Cc2cccnc2)C(=O)C2CC=CCC2)CC1 (stereo not drawn)	71.2%	nt	nt	nt	nt	nt
O=C(O)c1cnn(-c2ccccc2)c1-n1cccc1	13.3%	-27.8%	16.4	-21.3%	-1.3%	-1.3%
CC(/C=N/n1c(-c2ccc(Cl)cc2)n[nH]c1=S)=C\c1ccco1	31.6µM*	?	3.4	?	13.3%	-0.8%
CC(=O)c1ccc(OCc2ccccc2)cc1O	32.0%	nt	nt	nt	nt	nt
Cc1cc(C)nc(NC(N)=NCc2cccnc2)n1	3.4%	nt	nt	nt	nt	nt
